# In the supplement of paper PMC4466140:
# Molecular target: AgAbp1
# Assay: SPOT peptide array binding signal intensity (averaged, normalized) (arbitrary units (background-subtracted, floor 0; scale differs between SH3 domains)); higher = stronger binding of the SH3 domain to the peptide
# Procedure, shortened: (§1)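 The binding signal is the normalized, background-subtracted spot intensity averaged over replicates; its arbitrary units differ between domains. It was obtained by incubating 10 μg/ml GST-fused SH3 domains from four yeast species overnight at 4°C in TBS-based blocking buffer on cellulose membranes with synthetic 15-mer peptides, cysteines replaced by serines, then detecting with anti-GST antibody, HRP anti-mouse secondary and luminol.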
row,Binder,SPOT peptide array binding signal intensity
1,SRQAIPPPVPNRPGG,≤ 0

# Molecular target: AgBbc1
# Assay: as above
# Procedure, shortened: as §1
row,Binder,SPOT peptide array binding signal intensity
1,SRQAIPPPVPNRPGG,1960

# Molecular target: AgBem1-D1
# Assay: as above
# Procedure, shortened: as §1
row,Binder,SPOT peptide array binding signal intensity
1,SRQAIPPPVPNRPGG,0.5

# Molecular target: AgBzz1-D1
# Assay: as above
# Procedure, shortened: as §1
row,Binder,SPOT peptide array binding signal intensity
1,SRQAIPPPVPNRPGG,280

# Molecular target: AgBzz1-D2
# Assay: as above
# Procedure, shortened: as §1
row,Binder,SPOT peptide array binding signal intensity
1,SRQAIPPPVPNRPGG,15

# Molecular target: AgCyk3
# Assay: as above
# Procedure, shortened: as §1
row,Binder,SPOT peptide array binding signal intensity
1,SRQAIPPPVPNRPGG,≤ 0

# Molecular target: AgFus1
# Assay: as above
# Procedure, shortened: as §1
row,Binder,SPOT peptide array binding signal intensity
1,SRQAIPPPVPNRPGG,≤ 0

# Molecular target: AgHof1
# Assay: as above
# Procedure, shortened: as §1
row,Binder,SPOT peptide array binding signal intensity
1,SRQAIPPPVPNRPGG,39.2

# Molecular target: AgHse1
# Assay: as above
# Procedure, shortened: as §1
row,Binder,SPOT peptide array binding signal intensity
1,SRQAIPPPVPNRPGG,40

# Molecular target: AgLsb1
# Assay: as above
# Procedure, shortened: as §1
row,Binder,SPOT peptide array binding signal intensity
1,SRQAIPPPVPNRPGG,1770

# Molecular target: AgLsb4
# Assay: as above
# Procedure, shortened: as §1
row,Binder,SPOT peptide array binding signal intensity
1,SRQAIPPPVPNRPGG,1590

# Molecular target: AgMyo5
# Assay: as above
# Procedure, shortened: as §1
row,Binder,SPOT peptide array binding signal intensity
1,SRQAIPPPVPNRPGG,74.5

# Molecular target: AgNbp2
# Assay: as above
# Procedure, shortened: as §1
row,Binder,SPOT peptide array binding signal intensity
1,SRQAIPPPVPNRPGG,106

# Molecular target: AgRvs167
# Assay: as above
# Procedure, shortened: as §1
row,Binder,SPOT peptide array binding signal intensity
1,SRQAIPPPVPNRPGG,362

# Molecular target: AgSho1
# Assay: as above
# Procedure, shortened: as §1
row,Binder,SPOT peptide array binding signal intensity
1,SRQAIPPPVPNRPGG,≤ 0

# Molecular target: AgSla1-D1-D2
# Assay: as above
# Procedure, shortened: as §1
row,Binder,SPOT peptide array binding signal intensity
1,SRQAIPPPVPNRPGG,≤ 0

# Molecular target: AgSla1-D3
# Assay: as above
# Procedure, shortened: as §1
row,Binder,SPOT peptide array binding signal intensity
1,SRQAIPPPVPNRPGG,3.5

# Molecular target: CaAbp1-D1
# Assay: as above
# Procedure, shortened: as §1
row,Binder,SPOT peptide array binding signal intensity
1,SRQAIPPPVPNRPGG,156

# Molecular target: CaAbp1-D2
# Assay: as above
# Procedure, shortened: as §1
row,Binder,SPOT peptide array binding signal intensity
1,SRQAIPPPVPNRPGG,8.5

# Molecular target: CaBbc1
# Assay: as above
# Procedure, shortened: as §1
row,Binder,SPOT peptide array binding signal intensity
1,SRQAIPPPVPNRPGG,3020

# Molecular target: CaBem1-D1
# Assay: as above
# Procedure, shortened: as §1
row,Binder,SPOT peptide array binding signal intensity
1,SRQAIPPPVPNRPGG,30

# Molecular target: CaBzz1-D1
# Assay: as above
# Procedure, shortened: as §1
row,Binder,SPOT peptide array binding signal intensity
1,SRQAIPPPVPNRPGG,2510

# Molecular target: CaBzz1-D2
# Assay: as above
# Procedure, shortened: as §1
row,Binder,SPOT peptide array binding signal intensity
1,SRQAIPPPVPNRPGG,346

# Molecular target: CaCyk3
# Assay: as above
# Procedure, shortened: as §1
row,Binder,SPOT peptide array binding signal intensity
1,SRQAIPPPVPNRPGG,359

# Molecular target: CaFus1
# Assay: as above
# Procedure, shortened: as §1
row,Binder,SPOT peptide array binding signal intensity
1,SRQAIPPPVPNRPGG,23

# Molecular target: CaHof1
# Assay: as above
# Procedure, shortened: as §1
row,Binder,SPOT peptide array binding signal intensity
1,SRQAIPPPVPNRPGG,1

# Molecular target: CaHse1
# Assay: as above
# Procedure, shortened: as §1
row,Binder,SPOT peptide array binding signal intensity
1,SRQAIPPPVPNRPGG,101

# Molecular target: CaLsb1
# Assay: as above
# Procedure, shortened: as §1
row,Binder,SPOT peptide array binding signal intensity
1,SRQAIPPPVPNRPGG,3.75

# Molecular target: CaLsb4
# Assay: as above
# Procedure, shortened: as §1
row,Binder,SPOT peptide array binding signal intensity
1,SRQAIPPPVPNRPGG,2960

# Molecular target: CaMyo5
# Assay: as above
# Procedure, shortened: as §1
row,Binder,SPOT peptide array binding signal intensity
1,SRQAIPPPVPNRPGG,2

# Molecular target: CaNbp2
# Assay: as above
# Procedure, shortened: as §1
row,Binder,SPOT peptide array binding signal intensity
1,SRQAIPPPVPNRPGG,50.5

# Molecular target: CaRvs167
# Assay: as above
# Procedure, shortened: as §1
row,Binder,SPOT peptide array binding signal intensity
1,SRQAIPPPVPNRPGG,1340

# Molecular target: CaRvs167-3
# Assay: as above
# Procedure, shortened: as §1
row,Binder,SPOT peptide array binding signal intensity
1,SRQAIPPPVPNRPGG,≤ 0

# Molecular target: CaSho1
# Assay: as above
# Procedure, shortened: as §1
row,Binder,SPOT peptide array binding signal intensity
1,SRQAIPPPVPNRPGG,8

# Molecular target: CaSla1-D1-D2
# Assay: as above
# Procedure, shortened: as §1
row,Binder,SPOT peptide array binding signal intensity
1,SRQAIPPPVPNRPGG,201

# Molecular target: CaSla1-D3
# Assay: as above
# Procedure, shortened: as §1
row,Binder,SPOT peptide array binding signal intensity
1,SRQAIPPPVPNRPGG,0.75

# Molecular target: ScAbp1
# Assay: as above
# Procedure, shortened: as §1
row,Binder,SPOT peptide array binding signal intensity
1,SRQAIPPPVPNRPGG,16

# Molecular target: ScBbc1
# Assay: as above
# Procedure, shortened: as §1
row,Binder,SPOT peptide array binding signal intensity
1,SRQAIPPPVPNRPGG,802

# Molecular target: ScBem1-D1
# Assay: as above
# Procedure, shortened: as §1
row,Binder,SPOT peptide array binding signal intensity
1,SRQAIPPPVPNRPGG,≤ 0

# Molecular target: ScBzz1-D1
# Assay: as above
# Procedure, shortened: as §1
row,Binder,SPOT peptide array binding signal intensity
1,SRQAIPPPVPNRPGG,23

# Molecular target: ScBzz1-D2
# Assay: as above
# Procedure, shortened: as §1
row,Binder,SPOT peptide array binding signal intensity
1,SRQAIPPPVPNRPGG,6

# Molecular target: ScCyk3
# Assay: as above
# Procedure, shortened: as §1
row,Binder,SPOT peptide array binding signal intensity
1,SRQAIPPPVPNRPGG,1

# Molecular target: ScFus1
# Assay: as above
# Procedure, shortened: as §1
row,Binder,SPOT peptide array binding signal intensity
1,SRQAIPPPVPNRPGG,≤ 0

# Molecular target: ScHof1
# Assay: as above
# Procedure, shortened: as §1
row,Binder,SPOT peptide array binding signal intensity
1,SRQAIPPPVPNRPGG,10

# Molecular target: ScHse1
# Assay: as above
# Procedure, shortened: as §1
row,Binder,SPOT peptide array binding signal intensity
1,SRQAIPPPVPNRPGG,≤ 0

# Molecular target: ScLsb1
# Assay: as above
# Procedure, shortened: as §1
row,Binder,SPOT peptide array binding signal intensity
1,SRQAIPPPVPNRPGG,1620

# Molecular target: ScLsb2
# Assay: as above
# Procedure, shortened: as §1
row,Binder,SPOT peptide array binding signal intensity
1,SRQAIPPPVPNRPGG,1320

# Molecular target: ScLsb3
# Assay: as above
# Procedure, shortened: as §1
row,Binder,SPOT peptide array binding signal intensity
1,SRQAIPPPVPNRPGG,3290

# Molecular target: ScLsb4
# Assay: as above
# Procedure, shortened: as §1
row,Binder,SPOT peptide array binding signal intensity
1,SRQAIPPPVPNRPGG,2540

# Molecular target: ScMyo3
# Assay: as above
# Procedure, shortened: as §1
row,Binder,SPOT peptide array binding signal intensity
1,SRQAIPPPVPNRPGG,371

# Molecular target: ScMyo5
# Assay: as above
# Procedure, shortened: as §1
row,Binder,SPOT peptide array binding signal intensity
1,SRQAIPPPVPNRPGG,220

# Molecular target: ScNbp2
# Assay: as above
# Procedure, shortened: as §1
row,Binder,SPOT peptide array binding signal intensity
1,SRQAIPPPVPNRPGG,304

# Molecular target: ScPex13
# Assay: as above
# Procedure, shortened: as §1
row,Binder,SPOT peptide array binding signal intensity
1,SRQAIPPPVPNRPGG,1830

# Molecular target: ScRvs167
# Assay: as above
# Procedure, shortened: as §1
row,Binder,SPOT peptide array binding signal intensity
1,SRQAIPPPVPNRPGG,1980

# Molecular target: ScSho1
# Assay: as above
# Procedure, shortened: as §1
row,Binder,SPOT peptide array binding signal intensity
1,SRQAIPPPVPNRPGG,32

# Molecular target: ScSla1-D1-D2
# Assay: as above
# Procedure, shortened: as §1
row,Binder,SPOT peptide array binding signal intensity
1,SRQAIPPPVPNRPGG,695

# Molecular target: ScSla1-D3
# Assay: as above
# Procedure, shortened: as §1
row,Binder,SPOT peptide array binding signal intensity
1,SRQAIPPPVPNRPGG,9.5

# Molecular target: SpAbp1-D1
# Assay: as above
# Procedure, shortened: as §1
row,Binder,SPOT peptide array binding signal intensity
1,SRQAIPPPVPNRPGG,17

# Molecular target: SpBbc1
# Assay: as above
# Procedure, shortened: as §1
row,Binder,SPOT peptide array binding signal intensity
1,SRQAIPPPVPNRPGG,723

# Molecular target: SpBzz1-D1
# Assay: as above
# Procedure, shortened: as §1
row,Binder,SPOT peptide array binding signal intensity
1,SRQAIPPPVPNRPGG,760

# Molecular target: SpBzz1-D2
# Assay: as above
# Procedure, shortened: as §1
row,Binder,SPOT peptide array binding signal intensity
1,SRQAIPPPVPNRPGG,59.5

# Molecular target: SpCyk3
# Assay: as above
# Procedure, shortened: as §1
row,Binder,SPOT peptide array binding signal intensity
1,SRQAIPPPVPNRPGG,3

# Molecular target: SpHof1
# Assay: as above
# Procedure, shortened: as §1
row,Binder,SPOT peptide array binding signal intensity
1,SRQAIPPPVPNRPGG,≤ 0

# Molecular target: SpHof1-2
# Assay: as above
# Procedure, shortened: as §1
row,Binder,SPOT peptide array binding signal intensity
1,SRQAIPPPVPNRPGG,≤ 0

# Molecular target: SpHof1-3
# Assay: as above
# Procedure, shortened: as §1
row,Binder,SPOT peptide array binding signal intensity
1,SRQAIPPPVPNRPGG,126

# Molecular target: SpHse1
# Assay: as above
# Procedure, shortened: as §1
row,Binder,SPOT peptide array binding signal intensity
1,SRQAIPPPVPNRPGG,≤ 0

# Molecular target: SpLsb1
# Assay: as above
# Procedure, shortened: as §1
row,Binder,SPOT peptide array binding signal intensity
1,SRQAIPPPVPNRPGG,1260

# Molecular target: SpLsb4
# Assay: as above
# Procedure, shortened: as §1
row,Binder,SPOT peptide array binding signal intensity
1,SRQAIPPPVPNRPGG,4790

# Molecular target: SpMyo1
# Assay: as above
# Procedure, shortened: as §1
row,Binder,SPOT peptide array binding signal intensity
1,SRQAIPPPVPNRPGG,120

# Molecular target: SpNbp2
# Assay: as above
# Procedure, shortened: as §1
row,Binder,SPOT peptide array binding signal intensity
1,SRQAIPPPVPNRPGG,≤ 0

# Molecular target: SpPex13
# Assay: as above
# Procedure, shortened: as §1
row,Binder,SPOT peptide array binding signal intensity
1,SRQAIPPPVPNRPGG,≤ 0

# Molecular target: SpRvs167
# Assay: as above
# Procedure, shortened: as §1
row,Binder,SPOT peptide array binding signal intensity
1,SRQAIPPPVPNRPGG,2220

# Molecular target: SpSla1-D1-D2
# Assay: as above
# Procedure, shortened: as §1
row,Binder,SPOT peptide array binding signal intensity
1,SRQAIPPPVPNRPGG,5

# Molecular target: SpSla1-D3
# Assay: as above
# Procedure, shortened: as §1
row,Binder,SPOT peptide array binding signal intensity
1,SRQAIPPPVPNRPGG,≤ 0
